# In PubChem BioAssay (NCATS):
# Several values for one entry are separate records, joined by “and”; a condition that tells them apart may be missing. Identical values can stand only once. Inconclusive results are not listed. A call without a number means that no potency is given here. More than one record can exist for a structure, and the calls need not agree. Values without a mark were called inactive. Activity calls are given as the source filed them. Calls come from the whole dose curve; as a rule, active = well fitted inhibition curve with a large enough effect; inconclusive = small, poorly fitted or top-dose-only effect; inactive = flat fitted curve, though single readings scatter. Peptide text beside a SMILES is read from it.
# Assays:
# [1] = tested on: CRL-7250; experiment: Cytotoxic Profiling of Annotated Libraries Using Quantitative High-Throughput Screening (AID 1296008); details: Five cell lines viability, CellTiter-Glo ATP luminescence, 48-72 h; max response: active compounds read low; note: potency is the fitted concentration of half-maximal effect
# How it was run: (§1)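 Cells exposed to compounds for 48 or 72 hr at 37 degrees Celsius. Viability read as ATP-coupled luminescence with CellTiter-Glo after 10 min at room temperature.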
# [2] = tested on: HEK293; experiment: as above; details: Five cell lines viability, CellTiter-Glo ATP luminescence, 48-72 h; max response: active compounds read low
# How it was run: as §1
# [3] = tested on: HaCat; experiment: as above; details: Five cell lines viability, CellTiter-Glo ATP luminescence, 48-72 h; max response: active compounds read low
# How it was run: as §1
# [4] = tested on: KB-3-1; experiment: as above; details: Five cell lines viability, CellTiter-Glo ATP luminescence, 48-72 h; max response: active compounds read low
# How it was run: as §1
# [5] = tested on: NIH3T3; experiment: as above; details: Five cell lines viability, CellTiter-Glo ATP luminescence, 48-72 h; max response: active compounds read low
# How it was run: as §1
# [6] = tested on: HACAT; experiment: qHTS assay to identify novel small-molecules to repurpose for Merkel cell carcinoma treatment (AID 1296009); details: MCC and control cell lines, CellTiter-Glo viability, 72 h; at 44.8 µM (top of the series) unless noted
# How it was run: (§2)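 Cells were incubated with compound for 72 hr at 37 degree celsius before CellTiter-Glo addition. Luminescence was normalized with no-cell wells as full cytotoxicity and DMSO as baseline.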
# [7] = tested on: JCK; experiment: qHTS profiling for inhibitors of Plasmodium falciparum proliferation (AID 504749); note: potency is the fitted concentration of half-maximal effect; details: P. falciparum in erythrocytes, SYBR Green DNA, 72 h; series mostly up to 28.7 µM
# How it was run: (§3)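 Readout was DNA-dye fluorescence from lysed cultures, ex 485/em 535 nm. Parasitized red cells had grown 72 h with compound; data scaled between 0.29 uM artemisinin and DMSO wells and corrected using vehicle-only plates.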
# [8] = tested on: N140; experiment: as above; details: P. falciparum in erythrocytes, SYBR Green DNA, 72 h; series mostly up to 28.7 µM
# How it was run: as §3
# [9] = tested on: P93_24; experiment: as above; details: P. falciparum in erythrocytes, SYBR Green DNA, 72 h; series mostly up to 28.7 µM
# How it was run: as §3
# [10] = tested on: P94_40; experiment: as above; details: P. falciparum in erythrocytes, SYBR Green DNA, 72 h; series mostly up to 28.7 µM
# How it was run: as §3
# [11] = tested on: PAD; experiment: as above; details: P. falciparum in erythrocytes, SYBR Green DNA, 72 h; series mostly up to 28.7 µM
# How it was run: as §3
# [12] = tested on: PC15; experiment: as above; details: P. falciparum in erythrocytes, SYBR Green DNA, 72 h; series mostly up to 28.7 µM
# How it was run: as §3
# [13] = tested on: PC26; experiment: as above; details: P. falciparum in erythrocytes, SYBR Green DNA, 72 h; series mostly up to 28.7 µM
# How it was run: as §3
# [14] = tested on: PC49; experiment: as above; details: P. falciparum in erythrocytes, SYBR Green DNA, 72 h; series mostly up to 28.7 µM
# How it was run: as §3
# [15] = tested on: SC27B; experiment: as above; details: P. falciparum in erythrocytes, SYBR Green DNA, 72 h; series mostly up to 28.7 µM
# How it was run: as §3
# [16] = tested on: TAB109; experiment: as above; details: P. falciparum in erythrocytes, SYBR Green DNA, 72 h; series mostly up to 28.7 µM
# How it was run: as §3
# [17] = tested on: TAB113; experiment: as above; details: P. falciparum in erythrocytes, SYBR Green DNA, 72 h; series mostly up to 28.7 µM
# How it was run: as §3
# [18] = tested on: TAB165; experiment: as above; details: P. falciparum in erythrocytes, SYBR Green DNA, 72 h; series mostly up to 28.7 µM
# How it was run: as §3
# [19] = tested on: W2; experiment: as above; details: P. falciparum in erythrocytes, SYBR Green DNA, 72 h; series mostly up to 28.7 µM
# How it was run: as §3
# [20] = tested on: HEK293T; experiment: qHTS assay to identify novel small-molecules to repurpose for Merkel cell carcinoma treatment (AID 1296009); details: MCC and control cell lines, CellTiter-Glo viability, 72 h; at 44.8 µM (top of the series) unless noted
# How it was run: as §2
# Note: nearly all actives have a fitted effect of over 60% in size.
smiles,measurement,setting,value
COc1cc(C(C)=O)ccc1OCCCN1CCC(c2noc3cc(F)ccc23)CC1,max response,[1],-1.04%
same,outcome,[1],inactive
same,max response,[2],-12.6%
same,outcome,[3],inactive
same,outcome,[4],inactive
same,max response,[5],-2.71%
same,outcome,[5],inactive
same,outcome,[6],inactive
CC1(C)CCC(C)(C)c2cc(NC(=O)c3ccc(C(=O)O)cc3)ccc21,Potency,[7],inactive
same,Potency,[8],inactive
same,Potency,[9],inactive
same,Potency,[10],inactive
same,Potency,[11],inactive
same,Potency,[12],inactive
same,Potency,[13],inactive
same,Potency,[14],inactive
same,Potency,[15],inactive
same,Potency,[16],inactive
same,Potency,[17],inactive
same,Potency,[18],inactive
same,Potency,[19],inactive
same,max response,[1],0.132%
same,max response,[2],2.4%
same,outcome,[2],inactive
same,max response,[3],-6.69%
same,outcome,[3],inactive
same,max response,[4],33.6%
same,max response,[5],-2.77%
same,outcome,[5],inactive
same,outcome,[6],inactive
same,outcome,[20],inactive
CN(c1nccc(=O)[nH]1)C1CCN(c2nc3ccccc3n2Cc2ccc(F)cc2)CC1,Potency,[7],inactive
same,Potency,[9],inactive
same,Potency,[11],inactive
same,Potency,[14],inactive
same,Potency,[15],inactive
same,Potency,[17],inactive
same,Potency,[18],inactive
same,Potency,[19],12 µM (active)
same,max response,[1],-35.3% and -24.5%
same,outcome,[1],inactive
same,max response,[2],-109% and 0.851% and -12.1%
same,max response,[3],0.328%
same,outcome,[3],inactive
same,max response,[4],1.53%
same,outcome,[4],inactive
same,max response,[5],0.52% and 4.28%
same,outcome,[5],inactive
same,outcome,[6],inactive
COc1ccc(C2(C#N)CCC(C(=O)O)CC2)cc1OC1CCCC1 (stereo not given),Potency,[7],inactive
same,Potency,[8],inactive
same,Potency,[9],inactive
same,Potency,[10],inactive
same,Potency,[11],inactive
same,Potency,[12],inactive
same,Potency,[13],inactive
same,Potency,[14],inactive
same,Potency,[15],inactive
same,Potency,[16],inactive
same,Potency,[17],inactive
same,Potency,[18],inactive
same,Potency,[19],inactive
same,outcome,[1],inactive
same,max response,[2],4.74%
same,outcome,[2],inactive
same,outcome,[3],inactive
same,max response,[4],6.11% and 7.73% and 2.33%
same,max response,[5],4.78% and 4.09%
same,outcome,[6],inactive
same,outcome,[20],inactive
O=C(O)CCNC(=O)c1ccc(N=Nc2ccc(O)c(C(=O)O)c2)cc1,Potency,[7],inactive
same,Potency,[8],inactive
same,Potency,[9],inactive
same,Potency,[10],inactive
same,Potency,[11],inactive
same,Potency,[12],inactive
same,Potency,[13],inactive
same,Potency,[14],inactive
same,Potency,[15],inactive
same,Potency,[16],inactive
same,Potency,[17],inactive
same,Potency,[18],inactive
same,Potency,[19],inactive
same,max response,[1],-3.32%
same,outcome,[1],inactive
same,max response,[2],-9.94% and 3.93%
same,max response,[3],-13.4%
same,outcome,[3],inactive
same,outcome,[5],inactive
same,outcome,[6],inactive
COC(=O)[C@H](Cc1ccccc1)NC(=O)[C@@H](N)CC(=O)O (H-Asp-Phe-OMe),Potency,[7],inactive
same,Potency,[8],inactive
same,Potency,[9],inactive
same,Potency,[10],inactive
same,Potency,[11],inactive
same,Potency,[12],inactive
same,Potency,[13],inactive
same,Potency,[14],inactive
same,Potency,[15],inactive
same,Potency,[16],inactive
same,Potency,[17],inactive
same,Potency,[18],inactive
same,Potency,[19],inactive
same,max response,[1],3.9%
same,outcome,[1],inactive
same,max response,[2],-5.62% and -7.54%
same,max response,[3],0.0507% and -16.9%
same,max response,[4],0.426% and 2.8% and -6.99%
same,max response,[5],-5.4% and -2.3%
COC1=C(OC)C(=O)C(CCCCCCCCCCO)=C(C)C1=O,Potency,[7],inactive
same,Potency,[8],inactive
same,Potency,[9],inactive
same,Potency,[11],inactive
same,Potency,[12],inactive
same,Potency,[13],inactive
same,Potency,[14],inactive
same,Potency,[15],inactive
same,Potency,[16],inactive
same,max response,[1],-2.47%
same,outcome,[1],inactive
same,Potency,[2],23.7 µM (active)
same,max response,[3],-8.33%
same,outcome,[3],inactive
same,max response,[4],-4.5% and -1.13%
same,max response,[5],4.9%
same,outcome,[5],inactive
same,outcome,[6],inactive
CC1=C(C(=O)O)N2C(=O)[C@@H](NC(=O)[C@H](N)C3=CCC=CC3)[C@H]2SC1,max response,[1],-13.1%
same,outcome,[1],inactive
same,max response,[2],-32.9%
same,outcome,[2],inactive
same,outcome,[3],inactive
same,max response,[4],-3.32%
same,outcome,[4],inactive
same,outcome,[5],inactive
same,outcome,[6],inactive
same,outcome,[20],inactive
COc1ccc2cc([C@H](C)C(=O)O)ccc2c1,Potency,[7],inactive
same,Potency,[8],inactive
same,Potency,[10],inactive
same,Potency,[11],inactive
same,Potency,[12],inactive
same,Potency,[13],inactive
same,Potency,[14],inactive
same,Potency,[15],inactive
same,Potency,[16],inactive
same,Potency,[17],inactive
same,Potency,[18],inactive
same,max response,[1],-17% and 0.0913% and -30.7%
same,max response,[2],0.939%
same,outcome,[2],inactive
same,max response,[3],-13.6%
same,outcome,[3],inactive
same,max response,[4],11.2% and 5.36% and -1.1%
same,max response,[5],2.8% and -7.1%
same,outcome,[5],inactive
same,outcome,[6],inactive
same,outcome,[20],inactive
CCN(CC)C(=S)SSC(=S)N(CC)CC,Potency,[1],0.105 µM (active)
same,outcome,[1],inactive
same,Potency,[2],59 nM (active) and 313 nM (active) and 841 nM (active)
same,Potency,[3],11.1 µM (active)
same,Potency,[4],0.0833 µM (active)
same,max response,[4],0.882% and 32.2%
Cc1cccc(CN2CCN(C(c3ccccc3)c3ccc(Cl)cc3)CC2)c1 (stereo not given),max response,[1],-2.17%
same,outcome,[1],inactive
same,outcome,[3],inactive
same,max response,[4],8.45% and -5.16%
same,max response,[5],3.98% and 1.14%
same,outcome,[6],inactive
